Glyco luc inh = blocks N-linked glycosylation in D54 reporter cells; reporter increase, % at 12.5 µM; AID 588692; 360,000 compounds, 0.23% hits; D54 ERlucT glycosylation luciferase reporter, 24 h; percent of 100 nM tunicamycin response;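 active means mean luciferase reporter signal, scaled so untreated is 0 and the glycosylation-blocking control 100, at or above a set limit in every replicate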;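 further: luciferase carries N-glycosylation sites so blocking glycosylation raises the light; 0% = median of neutral control wells and 100% = median of 100 nM tunicamycin wells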
Shn3 inh set2 = reduces Shn3 3'UTR luciferase signal in osteoblasts | Clone20 osteoblast Shn3 3'UTR firefly luciferase, 24 h | inhibition, % at 12.5 µM | 360,000 compounds, 0.52% hits | AID 588674;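 active means mean inhibition of at least 75% with every replicate also reaching 75%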;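 further: 0% = median of neutral control wells and 100% = pilot-screen positive control compound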
EBV LMP1 NFkB = inhibitors of Epstein-Barr LMP1-induced NF-kappaB reporter; inhibition, % at 12.5 µM; LMP1-induced NF-kappaB luciferase reporter cells, luminescence; 350,000 compounds, 0.69% hits; in the data active means inhibition above about 41%;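 further: 0% = neutral control wells and 100% = reference inhibitor control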
NSD2 HMT inh = blocks human histone methyltransferase NSD2. O96028. NSD2 peptide methylation, AlphaScreen, 120 min. inhibition, % at 12.5 µM. 310,000 compounds, 0.54% hits; in the data active means inhibition above about 50%
Target sequence (O96028 whole entry, looked up): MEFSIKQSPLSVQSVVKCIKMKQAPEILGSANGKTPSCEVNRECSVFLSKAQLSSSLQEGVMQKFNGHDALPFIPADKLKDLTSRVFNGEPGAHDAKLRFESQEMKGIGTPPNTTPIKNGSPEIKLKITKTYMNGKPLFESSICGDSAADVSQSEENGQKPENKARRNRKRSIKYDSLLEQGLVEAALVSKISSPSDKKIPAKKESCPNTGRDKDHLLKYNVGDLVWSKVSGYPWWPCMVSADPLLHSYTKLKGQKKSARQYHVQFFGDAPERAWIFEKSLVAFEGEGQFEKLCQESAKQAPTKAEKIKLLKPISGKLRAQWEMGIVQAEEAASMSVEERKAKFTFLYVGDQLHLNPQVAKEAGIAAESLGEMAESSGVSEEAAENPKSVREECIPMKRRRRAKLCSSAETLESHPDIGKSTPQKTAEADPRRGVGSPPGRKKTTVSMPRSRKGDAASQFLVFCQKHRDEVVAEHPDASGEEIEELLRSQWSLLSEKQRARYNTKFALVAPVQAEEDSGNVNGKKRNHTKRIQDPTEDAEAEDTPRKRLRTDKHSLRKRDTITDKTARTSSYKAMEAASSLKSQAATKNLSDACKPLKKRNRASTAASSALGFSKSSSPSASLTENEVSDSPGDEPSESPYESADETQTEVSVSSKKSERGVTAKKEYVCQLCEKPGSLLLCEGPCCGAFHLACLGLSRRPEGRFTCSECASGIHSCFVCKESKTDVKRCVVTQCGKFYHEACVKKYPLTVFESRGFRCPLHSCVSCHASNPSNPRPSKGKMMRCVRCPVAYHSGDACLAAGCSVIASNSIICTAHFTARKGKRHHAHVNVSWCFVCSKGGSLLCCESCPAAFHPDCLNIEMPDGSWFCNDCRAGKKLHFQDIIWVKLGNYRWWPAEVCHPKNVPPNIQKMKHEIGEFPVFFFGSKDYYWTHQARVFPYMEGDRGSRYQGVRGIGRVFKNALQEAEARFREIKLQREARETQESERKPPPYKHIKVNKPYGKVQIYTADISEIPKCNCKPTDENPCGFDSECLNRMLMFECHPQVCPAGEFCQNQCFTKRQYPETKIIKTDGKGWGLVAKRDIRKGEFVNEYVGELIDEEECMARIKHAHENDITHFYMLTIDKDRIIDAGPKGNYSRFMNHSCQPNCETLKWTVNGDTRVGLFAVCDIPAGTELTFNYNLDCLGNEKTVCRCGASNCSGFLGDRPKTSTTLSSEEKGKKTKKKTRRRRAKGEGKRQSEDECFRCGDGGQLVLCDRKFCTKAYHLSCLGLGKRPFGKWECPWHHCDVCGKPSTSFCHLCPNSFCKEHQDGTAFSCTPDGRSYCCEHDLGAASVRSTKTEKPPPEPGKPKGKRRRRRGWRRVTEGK
Env fusion inh = blocks HIV Env-driven cell-cell fusion | HeLa-JRFL Env/CEM21 cell fusion, luciferase | 360,000 compounds, 1.1% hits | inhibition, % at 12.3 µM | AID 651610;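 active means mean replicate inhibition score of at least 50 and every replicate individually at or above 50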;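 further: 0% = plate neutral controls and 100% = maraviroc near 300 nM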
PAX8 reporter = PAX8 transcriptional activity inhibition; 360,000 compounds, 1.2% hits; AID 652154; RMG-I TPO-luciferase reporter, SteadyGlo, 24 h; inhibition, % at 12.6 µM;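 active means mean replicate inhibition at least 60% with every replicate also reaching 60%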;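 further: luciferase light reporting Pax8 driven TPO promoter activity; plate controls were median of neutral control wells for no effect and mitoxantrone controls for full effect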
Starred values were filed as active, the others as inactive; ? = inconclusive; . = no result given; [ ] = remark or other dose. Hits are enriched below; roughly 2.8% of the tested compounds scored in any of these assays.

SMILES	Glyco luc inh	Shn3 inh set2	EBV LMP1 NFkB	NSD2 HMT inh	Env fusion inh	PAX8 reporter
c1ccc(-c2nnc(-c3ccccn3)nc2NC2CCCCC2)cc1	-13	80	86*	19	-264	69*
CNC(=O)c1[nH]cnc1C(=O)N[C@@H](CCCCNC(=O)OC(C)(C)C)C(=O)OC(C)(C)C	1	-24	44*	.	3	-17
O=C(C[C@H]1C=C[C@@H](NC(=O)c2cccc(F)c2)[C@@H](CO)O1)NCc1ccc(Oc2ccccc2)cc1	.	.	.	.	80*[16.7 µM]	18
Cc1ccccc1-c1ccc2c(c1)O[C@H](CN(C)C(=O)Nc1ccc(C(F)(F)F)cc1)[C@@H](C)CN([C@H](C)CO)S2(=O)=O	.	.	.	.	?	77*
Cc1nc2scc(-c3ccccc3)c2c(=O)o1	0	0	-20	-2	39	-11
C[C@H]1CCCCO[C@@H](CN(C)Cc2ccc3c(c2)OCO3)[C@@H](C)CN([C@@H](C)CO)C(=O)c2cc(NC(=O)Nc3ccccc3)ccc2O1	.	.	.	.	60*[16.7 µM]	-2
CCOC(=O)N1CCN(S(=O)(=O)c2ccc(C(=O)NNc3nc4c(C)cccc4s3)cc2)CC1	0	41	92*	.	60*	81*
Cc1cc(C)nc(/N=C(\N)Nc2cccc(OCc3ccccc3)c2)n1	20	46	-3	6	-16	36
C[C@@H]1CN([C@H](C)CO)C(=O)c2cc(NC(=O)CCC(F)(F)F)ccc2O[C@@H]1CN(C)Cc1ccccc1	.	.	.	.	14[16.7 µM]	5
O=C(C1CCCC1)N1[C@H](CO)[C@H]2c3ccccc3N(S(=O)(=O)c3ccc(F)cc3)C[C@H]21	.	.	.	.	.	32
Fc1ccc(/C=C/c2nnc(-c3cccs3)o2)cc1	-5	-104	-29	51*	-46	-65
C=C1C(=O)[C@]23C[C@H]1CCC2[C@]1(C)C(=O)CC[C@@](C)(C(=O)O)C1C[C@@H]3O (stereo not given in full)	-1	65	.	.	4	65*
O=C1/C(=C/C=C/c2ccco2)SC(=S)N1NS(=O)(=O)c1ccccc1	0	-11	-7	119*	-11	-8
CN(C)CC(=O)N[C@@H]1CC[C@H](CCn2cc(C3CC3)nn2)O[C@H]1CO	.	.	.	.	-9[16.7 µM]	6
COc1cc(CNCc2cccnc2)ccc1OCc1ccccc1	1	-22	-13	-4	-11	-48
COc1ccc(NC(=O)Nc2ccc3c(c2)N(C)C(=O)CS3)cc1Cl	-3	12	17	-4	76*	.
CN(C)c1cc[n+](CC(=O)Nc2ccc(Cl)c([N+](=O)[O-])c2)cc1	3	8	-13	1	10	63*
Oc1ccc(/C=N\Nc2cc(N3CCOCC3)nc(N3CCOCC3)n2)c(O)c1	-8	9	0	153*	.	87*
Cn1cc([N+](=O)[O-])c(C(=O)Nc2cc(Oc3ccccc3)cc([N+](=O)[O-])c2)n1	-21	96*	-15	17	-119	.
C[C@H]1CN([C@@H](C)CO)S(=O)(=O)c2ccc(C#Cc3ccccc3F)cc2O[C@H]1CN(C)C(=O)c1ccc2c(c1)OCO2	.	.	.	.	43[16.7 µM]	90*
CCCCn1c(SCC(=O)Nc2nnc(C(C)C)s2)nc2c1c(=O)n(C)c(=O)n2C	3	69	9	23	55*	.
Cc1ccc(OCC(=O)Nc2c3c(nn2C(C)(C)C)CS(=O)(=O)C3)cc1	2	1	-1	0	58*	-11
CCC(=O)Nc1ccc2c(c1)C(=O)N(C)C[C@H](OC)[C@@H](C)CN(C(=O)CC)[C@H](C)CO2	.	.	.	.	6[16.7 µM]	.
CC(C)NC(=O)Nc1ccc2c(c1)CC(=O)N([C@H](C)CO)C[C@H](C)[C@H](CN(C)S(=O)(=O)c1ccccc1)O2	.	.	.	.	65*[16.7 µM]	-23
C[C@@H]1CN([C@H](C)CO)C(=O)c2cc(NS(=O)(=O)c3ccccc3)ccc2O[C@@H](C)CCCCO[C@@H]1CN(C)Cc1ccc(C(F)(F)F)cc1	.	.	.	.	38[16.7 µM]	102*
SMILES	Glyco luc inh	Shn3 inh set2	EBV LMP1 NFkB	NSD2 HMT inh	Env fusion inh	PAX8 reporter
O=C(C[C@@H]1C[C@@H]2c3cc(NC(=O)C4CCC4)ccc3O[C@@H]2[C@@H](CO)O1)NCc1ccc(-c2ccccc2)cc1	.	.	.	.	43[16.7 µM]	70*
C[C@@H]1CN([C@@H](C)CO)S(=O)(=O)c2ccc(Br)cc2O[C@@H]1CN(C)S(=O)(=O)c1ccc(F)cc1	.	.	.	.	-45	-2
Cc1cccc(CNc2ncnc3ccc(-c4cccnc4)cc23)c1	0	24	-4	.	18	-3
Cc1cc(Br)ccc1Nc1nc(N)nc(N)c1N=O	2	-4	8	0	56*	.
Cc1ccc(-c2ccc3c(c2)O[C@H](CN(C)C(=O)C2CCCCC2)[C@H](C)CN([C@@H](C)CO)S3(=O)=O)cc1	.	.	.	.	1[16.7 µM]	.
C[C@@H]1CN([C@H](C)CO)C(=O)c2cc(C#CCN(C)C)cnc2O[C@H]1CN(C)Cc1ccc(C(=O)O)cc1	.	.	.	.	11[16.7 µM]	-14
CC1CCCN(S(=O)(=O)c2ccc(NC(=O)CNC3CCCC3)cc2)C1 (stereo not given)	-7	21	1	31	7	4
COc1ccc(COc2cc(-c3cccc(OC)c3)nc3ccc(NC(=O)c4ccc(N(C)C)cc4)cc23)cc1	16	34	-5	.	.	.
O=C(O)COc1ccc(/C=N/n2c(COc3ccccc3)nc3ccccc3c2=O)cc1	-1	-37	-30	-2	3	-51
O=C(Cc1ccccc1)N1C[C@H]2[C@@H](c3ccccc31)[C@H](CO)N2C(=O)c1cccc(F)c1	.	.	.	.	.	10
Oc1c(C(Nc2cccc(C(F)(F)F)c2)c2cccnc2)ccc2cccnc12 (stereo not given)	8	48	7	-1	-5	13
O=[N+]([O-])c1ccc(CS(=O)c2ccccc2)cc1 (stereo not given)	0	2	8	0	7	-1
COc1ccc(NC(=O)Nc2ccc3c(c2)C(=O)N([C@@H](C)CO)C[C@@H](C)[C@@H](CN(C)Cc2ccc4c(c2)OCO4)OCCCC[C@@H](C)O3)cc1	.	.	.	.	10[16.7 µM]	10
CCOc1ccc(OCc2cccc(C(=O)N3CCOCC3)c2)cc1	-9	70	84*	.	84*	.

Screens: PubChem BioAssay, Broad Institute
